Our source for the activation values is PubChem BioAssay AID540308 (The Scripps Research Institute Molecular Screening Center, 2011).

The whole screen tested about 360,000 compounds, of which about 3,500 (0.97%) were called active. This is one part of a sample in which actives are shown more often than they occur. A number with no mark means an inactive call.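 The calls were made as follows: active = activation above a per-plate cutoff, the mean activation of sample wells on that plate plus 3 SD (cut at about 8% in these data); inactive = the rest.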

Sequence of Melanocortin receptor 4 (Homo sapiens) (P32245 whole entry, looked up): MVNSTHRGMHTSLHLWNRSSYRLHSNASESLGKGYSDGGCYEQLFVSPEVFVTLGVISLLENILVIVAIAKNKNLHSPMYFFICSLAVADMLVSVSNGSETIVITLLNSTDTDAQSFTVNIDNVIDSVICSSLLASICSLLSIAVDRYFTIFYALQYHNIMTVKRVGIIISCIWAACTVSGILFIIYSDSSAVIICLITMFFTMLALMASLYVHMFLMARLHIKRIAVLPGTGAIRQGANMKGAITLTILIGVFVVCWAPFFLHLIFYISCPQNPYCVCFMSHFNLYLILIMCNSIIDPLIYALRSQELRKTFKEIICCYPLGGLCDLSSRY

The experiment addresses Melanocortin receptor 4 (Homo sapiens) (UniProt P32245). The experiment can be described thus: MC4R agonists recruiting beta-arrestin, primary screen, cell-based, luminescence, agonist arm of biased-ligand search (AID 540308). The settings on record: U2OS MC4R beta-arrestin complementation, at 8.9 µM, stronger effect = higher value, percent of melanotan II response, DMSO zero.
As to `O=C(O)c1ccc(/C=N/NC(=S)NCc2ccccc2)cc1`, the activation was 0.6%.
Under `Cc1ccc(S(=O)(=O)NCCC(=O)NCc2ccc(Cl)cc2)cc1C` stands -1.43%; under `O=C(NC(=S)Nc1cccc2c(O)cccc12)c1cccc(Br)c1`, 30.6% (active).
Under `CCc1ccc(CNC(=O)C2CC(=O)N(CCc3ccc(C)cc3)C2)cc1` (centres undefined) stands -0.56%.
Under `Cc1ccc(C)c(C(O)c2ncc(-c3cccc4ccccc34)[nH]2)c1` (centres undefined) stands -2.84%.
Turning to `CCOC(=O)CNC(=O)/C=C/c1c(Cl)cccc1Cl`, the activation was -0.83%.
As for `O=C(Nc1ccc(Cl)c(C(F)(F)F)c1)C1Cc2c(-c3ccccc3Oc3ccccc3)ccnc2O1` (centres undefined), the figure is -1.84%; as for `CC1(C)CN(CCc2ccccc2)C(=O)[C@H]1CC(=O)Nc1ccc(Br)cc1`, 1.43%; as for `O=C(NCCc1c[nH]c2ccc(Cl)cc12)c1ccc([N+](=O)[O-])cc1`, 10.4% (active).
Under `Cc1ccccc1S(=O)(=O)NC(=O)C1(C)CCN1C(=O)Cc1ccc(Cl)cc1Cl` (centres undefined) stands -1.27%; under `COc1ccc(S(=O)(=O)NC(=O)C2(C)CCN2C(=O)c2ccccc2CCc2ccccc2)cc1` (centres undefined), -2.22%.
As for `CCOc1ccc(NC(=O)COc2ccc(C(=O)NC3CCCc4ccccc43)cc2OC)cc1` (centres undefined), the figure is 9.26% (active); as for `CC(=O)Nc1cccc(-c2cc3nc(NCc4cccnc4)n(C)c(=O)c3s2)c1`, 0.57%.
For the compound `Cc1ccc(NC(=O)O/N=C/c2cccc([N+](=O)[O-])c2)cc1`, the activation is -5.02%.
As for `CCOc1ccc2c(c1)cc(CN(C(=O)CC)C1CCCCC1)c1nnnn12`, the activation is 0.48%.
As for `CC1(C(=O)Nc2cccc3c2CCCC3)CCN1C(=O)CCc1ccc(Cl)cc1Cl` (centres undefined), the figure is 1.71%; as for `COc1ccc(CC(=O)Nc2sc(Cc3ccccc3)c(C)c2C(N)=O)cc1`, 9.06% (active); as for `CCOC(=O)C1CCCN(C(=O)c2cc(-c3cccs3)oc2C)CC1` (centres undefined), 1.53%.
Under `CCn1c(C(O)c2cc(OC)ccc2OC)nc2ccccc21` (centres undefined) stands -1.32%; under `Cc1cccc(NC(=O)Nc2cccc(Oc3c(F)c(F)c(F)c(F)c3F)c2)c1`, 15.8% (active).
In the case of `COc1cccc(NC(=O)CN(C)C(C)C(=O)Nc2ccc(C#N)cc2)c1` (centres undefined), the activation is -2.21%.
Turning to `O=C(/C=C/c1ccccc1)Nc1nnc(SCC(=O)c2ccc3ccccc3c2)s1`, the activation is -0.51%.
As for `CC1(C(=O)NS(=O)(=O)c2cccc(F)c2)CCN1C(=O)Cc1cc(F)ccc1F` (centres undefined), the figure is -0.76%; as for `CN(C)CCCN(C(=O)c1ccc(S(=O)(=O)N2CCCCCC2)cc1)c1nc2ccc(Br)cc2s1`, 9.74% (active); as for `COc1ccc(C2CC(c3cccc(OC)c3)=NN2c2ccc(S(N)(=O)=O)cc2)cc1` (centres undefined), -0.4%.
Under `O=C(Nc1ccc(Cl)cc1)C1Cc2c(-c3ccc4c(c3)OCO4)ccnc2O1` (centres undefined) stands 1.36%.
Under `COc1ccc(NC(=O)C2Cc3c(-c4cccc(NC(C)=O)c4)ccnc3O2)cc1OC` (centres undefined) stands -0.44%.
On to `CN(C)C(=O)c1cccc(-c2cnc3c(NC=O)cc(-c4ccc(C(=O)N5CCOCC5)cc4)cn23)c1`, for which the activation was 3.87%.
As for `CC(C)Oc1cc(F)ccc1-c1cc(C(=O)Nc2ccc(F)cc2)[nH]n1`, the figure is -0.4%; as for `CCc1nc2ccc(C(=O)Nc3cccc(OC)c3)cn2c1N(CCC(C)C)CCN(C)C`, 0.02%; as for `O=C(NCc1ccc(F)cc1)c1cc(C2CCCCN2C(=O)C2CCCCC2)on1` (centres undefined), -0.53%.
As for `CC1(C(=O)NS(=O)(=O)Cc2cccc(Cl)c2)CCN1C(=O)Cc1ccccc1` (centres undefined), the figure is -0.92%; as for `CCc1nc2ccc(C(=O)Nc3ccc(OC)c(OC)c3)cn2c1N(C)C(=O)c1cccc(OC)c1`, -1.68%.
Under `CC(=O)NC(c1cccc(F)c1)c1nc(-c2cccc(F)c2)cs1` (centres undefined) stands 0.2%; under `Cc1ccc([C@H]2C[C@H](O)[C@@H](n3cc(COC(=O)c4ccccc4)nn3)CN2C(=O)C2CCCCC2)cc1`, 9.82% (active).
On to `C=CCN(CC=C)S(=O)(=O)c1ccc(C(=O)Nc2nc3c(s2)CCc2ccccc2-3)cc1`, for which the activation is 1.77%.
Under `NC(=O)Nc1ccc(C(=O)OCC(=O)NC2CCCc3ccccc32)cc1` (centres undefined) stands -2.32%; under `O=C(Cn1cnc2c(nnn2-c2ccccc2)c1=O)N1CCC(Cc2ccccc2)CC1`, 11.7% (active).
As for `O=C(CN1C(=O)/C(=C\c2ccccc2F)SC1=S)Nc1nc2ccccc2s1`, the figure is 0.77%.
As to `COc1ccc(-n2cc(-c3ccccc3)c3c(=S)nc[nH]c32)cc1`, the activation was 2.91%.
As for `COc1cccc(C(O)c2nc(-c3ccc(C)c(C)c3)cs2)c1` (centres undefined), the activation was 1.59%.
As for `Cn1cc(S(=O)(=O)NC(c2ccccc2)c2ccccc2)c(=O)n(C)c1=O`, the figure is -0.18%; as for `CCCOc1ccc(F)cc1-c1cc(C(=O)Nc2ccc(F)c(Cl)c2)[nH]n1`, 2.17%; as for `COc1ccc(-c2ccc(C(=O)NC(C)C)c3occc23)c(C)c1`, 1.66%.
As for `COc1ccc(CC(N)c2csc(NC(=O)Nc3ccc(C(C)C)cc3)n2)cc1` (centres undefined), the figure is 4.05%; as for `Cc1cccc(C)c1OC(=O)CSc1nnc(-c2ccccc2)o1`, 15.5% (active).
`O=C1CC(NNc2ccccc2)C(=O)N1c1cccc(Cl)c1` (centres undefined): the activation is 2.47%.
For `COc1ccc(NC(=O)C2(C)Cc3c(-c4ccc(C(N)=O)cc4)ccnc3O2)cc1` (centres undefined), the activation was 0.47%.
Under `Cc1nc2c(OCc3cccc(Cl)c3)cccn2c1N(C)CC1CC1` stands -0.13%; under `COc1ccc(Cn2cccc(NC(=O)Nc3ccc(C#N)cc3)c2=O)cc1`, 8.99% (active); under `CNc1cncc(-c2ccc(NS(C)(=O)=O)cc2)n1`, -1.66%.
For the compound `COc1cc(F)ccc1-c1cc(C(=O)NCC2CCCCC2)[nH]n1`, the activation is 1.24%.
Under `CSc1ncccc1C(=O)Nc1ccc2c(c1)OCO2` stands -2.93%.
Under `O=C(Cc1ccc(-c2ccccc2)cc1)NC(c1ccccc1)c1ccccc1` stands 9.56% (active); under `Cc1cccc(C)c1Cn1c(C)c(C(=O)NCc2cccc(Cl)c2)sc1=O`, -0.04%.
Under `Cc1ccc2nc(-c3ccc(SCC(=O)Nc4cc(C)on4)nc3)[nH]c2c1` stands -0.33%; under `O=C(NCc1ccco1)c1cccc(-c2ccc3nncn3c2)c1`, 1.37%; under `CC(=O)Nc1cc(-c2ccc(N3CCN(C)CC3)cc2)cn2c(-c3cccc(C(=O)N(C)C)c3)cnc12`, 0.62%.
For the compound `Cc1ccccc1S(=O)(=O)NC(=O)C1(C)CCN1C(=O)C1(c2ccccc2)CCCC1` (centres undefined), the activation was -0.26%.
